# In the supplement of paper PMC13172266:
# Counter-ions that a name gives are not always drawn.
# Test system: U2932 parental
# Experiment: cell proliferation relative to vehicle (% of vehicle); higher = less growth inhibition
# Details: 500 nM; 72 h
# Method in brief: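 Parental U2932 cells (ABC-DLBCL) and two clones made resistant to an ETS-targeting agent by almost a year of repeated exposure were treated for 72 h with 348 targeted inhibitors at 500 nM or 50 nM. MTT was then applied for 4 h, the reaction was stopped with 25% SDS, and absorbance was measured on a Cytation 3. Values express proliferation as percent of proliferating cells compared with DMSO vehicle.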
row,Structure (SMILES),cell proliferation
1,O=C1NC(=O)C(c2ccccc2[N+](=O)[O-])=C1Nc1ccc(O)c(Cl)c1,101
2,C[S+]([O-])c1ccc(-c2nc(-c3ccc(F)cc3)c(-c3ccncc3)[nH]2)cc1 (centres undefined),101
3,CCC[C@H](Nc1nc(-c2ccc(NC(=O)NCC)c(OC)c2)ncc1C)c1cccnc1 [CYT997 (Lexibulin)],14.3
4,CC1(C)CNc2cc(NC(=O)c3cccnc3NCc3ccncc3)ccc21 [Motesanib Diphosphate (AMG-706)],93.9
5,Cc1nnc(C(C)C)n1C1C[C@H]2CC[C@@H](C1)N2CC[C@H](NC(=O)C1CCC(F)(F)CC1)c1ccccc1 (stereo in doubt) [Maraviroc],89.6
6,Nc1ccc(C(=O)Nc2cccc(-c3nc(N4CCOCC4)c4oc5ncccc5c4n3)c2)cn1,103
7,CCCC(CCC)C(=O)O [Valproic acid sodium salt (Sodium valproate)],97.6
8,N#Cc1c(Oc2ccc(F)c(NC(=O)Cc3cccc(C(F)(F)F)c3)c2)ccc2nc(NC(=O)C3CC3)sc12,98.6
9,Oc1ccc(/C=C/c2cc(O)cc(O)c2)cc1 [Resveratrol],101
10,CC1(C)CCC(CN2CCN(c3ccc(C(=O)NS(=O)(=O)c4ccc(NCC5CCOCC5)c([N+](=O)[O-])c4)c(Oc4cnc5[nH]ccc5c4)c3)CC2)=C(c2ccc(Cl)cc2)C1,66.9
11,"CO[C@H]1C[C@@H]2CC[C@@H](C)[C@@](O)(O2)C(=O)C(=O)N2CCCC[C@H]2C(=O)O[C@H]([C@H](C)C[C@@H]2CC[C@@H](OP(C)(C)=O)[C@H](OC)C2)CC(=O)[C@H](C)/C=C(\C)[C@@H](O)[C@@H](OC)C(=O)[C@H](C)C[C@H](C)/C=C/C=C/C=C/1C [Ridaforolimus (Deforolimus, MK-8669)]",57.2
12,CCC(C)(C)C(=O)O[C@H]1C[C@@H](C)C=C2C=C[C@H](C)[C@H](CC[C@@H]3C[C@@H](O)CC(=O)O3)[C@H]21 [Simvastatin],87.4
13,Cc1cc(CS(=O)(=O)c2ccccc2)cc(OCc2ccc(CN3CCC[C@@H]3CO)cc2)c1,107
14,Cn1c(Nc2ccc(C(F)(F)F)cc2)nc2cc(Oc3ccnc(-c4ncc(C(F)(F)F)[nH]4)c3)ccc21,88
15,"CC[C@H](Nc1ncnc2[nH]cnc12)c1nc2cccc(F)c2c(=O)n1-c1ccccc1 [CAL-101 (Idelalisib, GS-1101)]",96.6
16,"COc1cc(F)c(F)c(Nc2ccc(I)cc2F)c1NS(=O)(=O)C1(C[C@H](O)CO)CC1 [Refametinib (RDEA119, Bay 86-9766)]",96.2
17,CC(=O)Nc1cccc(-n2c(=O)n(C3CC3)c(=O)c3c(Nc4ccc(I)cc4F)n(C)c(=O)c(C)c32)c1,94.4
18,O=C(O)CCNc1cc(N2CCc3ccccc3CC2)nc(-c2ccccn2)n1,99.8
19,C[C@@H]1CCN(C(=O)CC#N)C[C@@H]1N(C)c1ncnc2[nH]ccc12,107
20,COc1ccc(-c2ccc3ncc4c(c3c2)n(-c2ccc(N3CCNCC3)c(C(F)(F)F)c2)c(=O)n4C)cn1,1.95

row,Structure (SMILES),cell proliferation
1,Clc1ccc(C2(c3ccc(-c4cn[nH]c4)cc3)CCNCC2)cc1,75.5
2,O=C(CCCCCCNC(=O)c1cnc(N(c2ccccc2)c2ccccc2)nc1)NO [Rocilinostat (ACY-1215)],92.2
3,CCCCCCCCCCCC1=C(O)C(=O)C=C(O)C1=O [Embelin],89.7
4,COc1cc2ncnc(Oc3ccc(CC(=O)Nc4cnn(C(C)C)c4)cc3)c2cc1OC,95.7
5,C[C@H](NC(=O)/C(C#N)=C/c1cccc(Br)n1)c1ccccc1,102
6,CO[C@H]1C[C@@H]2CC[C@@H](C)[C@@](O)(O2)C(=O)C(=O)N2CCCC[C@H]2C(=O)O[C@H]([C@H](C)C[C@@H]2CC[C@@H](OC(=O)C(C)(CO)CO)[C@H](OC)C2)CC(=O)[C@H](C)/C=C(\C)[C@@H](O)[C@@H](OC)C(=O)[C@H](C)C[C@H](C)/C=C/C=C/C=C/1C,58.9
7,CNC(=O)c1ccccc1Sc1ccc2c(/C=C/c3ccccn3)n[nH]c2c1 [Axitinib],87.4
8,CCOC(=O)c1[nH]c2cc(Cl)ccc2c1C(C(=O)NC(C)(C)C)N(C=O)Cc1ccc(Cl)cc1 (centres undefined),93.4
9,O=C(NC[C@H](O)CO)c1ccncc1Nc1ccc(I)cc1F,89.5
10,NC(=O)c1cccc2cn(-c3ccc([C@@H]4CCCNC4)cc3)nc12 [MK-4827(Niraparib) tosylate],97.1
11,CC(C)N(CCCNC(=O)Nc1ccc(C(C)(C)C)cc1)C[C@H]1O[C@@H](n2cc(Br)c3c(N)ncnc32)[C@H](O)[C@@H]1O,100
12,O=C(O)CC[C@H]1CC[C@@](c2cc(F)ccc2F)(S(=O)(=O)c2ccc(Cl)cc2)CC1,93.2
13,Clc1ccc(Nc2nnc(Cc3ccncc3)c3ccccc23)cc1 [Vatalanib (PTK787) 2HCl],102
14,C=CCc1ccc(O)c(-c2ccc(O)c(CC=C)c2)c1 [Honokiol],106
15,O=C(O)C(=O)O.[NH-][C@@H]1CCCC[C@H]1[NH-].[Pt+2] [Oxaliplatin],93.2
16,CN1CCC(CNc2ccc3ncc(-c4cccc(OC(F)(F)F)c4)n3n2)CC1 [SGI-1776 free base],94.1
17,O=c1ncccn1[C@@H]1O[C@H](CO)[C@@H](O)[C@H]1O [Zebularine],102
18,COc1cc(Nc2ncc(F)c(Nc3ccc4c(n3)N(COP(=O)(O)O)C(=O)C(C)(C)O4)n2)cc(OC)c1OC [Fostamatinib (R788)],93.6
19,Oc1cccc(-c2nc(N3CCOCC3)c3oc4ncccc4c3n2)c1,48
